The nature of assay [1]: NCI Yeast Anticancer Drug Screen. Data for the rad50 strain (AID 155).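 Further: 0% = growth of vehicle-only cultures of the same strain.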 The following applies: S. cerevisiae rad50 strain growth inhibition, active compounds read high. The method, boiled down:
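Relative growth inhibition (compound vs vehicle) was measured in yeast with a defined repair-gene alteration.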

Assay [2] is described as follows: NCI Yeast Anticancer Drug Screen. Data for the mec2-1 strain (AID 157). The following applies: S. cerevisiae mec2-1 strain, active compounds read high. The essentials: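 Cells of the genetically defined mec2-1 yeast strain are incubated with test compound. Inhibition of growth is calculated against vehicle-treated controls.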
Assay [3] can be described thus: NCI Yeast Anticancer Drug Screen. Data for the sgs1 mgt1 strain (AID 161).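 Further: 0% = growth of cultures given vehicle only.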 The following applies: S. cerevisiae sgs1 mgt1 strain, active compounds read high. The method, boiled down: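 Read-out: growth inhibition vs vehicle controls. Cells: mutant yeast strain deficient in DNA damage repair.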
The nature of assay [4]: NCI Yeast Anticancer Drug Screen. Data for the cln2 rad14 strain (AID 165).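 Further: 0% = growth equal to vehicle treated cultures.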 The following applies: S. cerevisiae cln2 rad14 strain, active compounds read high. The method, boiled down: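 The screen exposed genetically defined yeast (cln2 rad14) to test compounds and scored growth inhibition relative to vehicle-treated controls.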
Assay [5] in a line: NCI Yeast Anticancer Drug Screen. Data for the bub3 strain (AID 167). The following applies: S. cerevisiae bub3 mutant strain, active compounds read high. The method, boiled down:
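Screening used yeast with an engineered genetic alteration affecting cell cycle control. Compound-exposed cultures were compared with vehicle cultures, and reduced growth was taken as inhibition.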

A short description of assay [6]: NCI Yeast Anticancer Drug Screen. Data for the mlh1 rad18 strain (AID 175). The following applies: S. cerevisiae mlh1 rad18 strain growth inhibition, active compounds read high. The essentials: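 Compound-treated yeast growth, normalised to vehicle controls. Strain bears defined DNA repair mutations.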
Where [7] appears, read: at 5.0 µM (retest, dose inferred, filed as 0.5).
The mark [8] stands for this setting: at 50.0 µM (retest, dose inferred, filed as 5.0).

The panel holds about 79,000 compounds, 15% with a hit somewhere; the sample as a whole holds those more often. Values without a mark were called inactive. Activity calls are given as the source filed them. No stated cut-off is given here; in the data, active means growth inhibition above about 70%; inactive means the rest.

Turning to `CCC[CH2][Sn]1([CH2]CCC)[O]C(=O)CN=Cc2c(ccc3ccccc23)[O]1`, the growth inhibition in assay [1] (setting [7]) was 47%; in assay [1] (setting [8]) it was 47%; in assay [1] (at 50.0 µM), 91.2% (active); in assay [2] (setting [7]) it was 74% (active); in assay [2] (setting [8]), 74% (active); in assay [2] (at 50.0 µM), 94% (active). Besides, the growth inhibition in assay [3] (setting [7]) is 38%; in assay [3] (setting [8]), 38%; in assay [3] (at 50.0 µM) it was 92.9% (active); in assay [4] (setting [7]), 48%; in assay [4] (setting [8]), 48%; in assay [4] (at 50.0 µM), 92.6% (active). The growth inhibition in assay [5] (setting [7]) is 53%; in assay [5] (setting [8]), 53%; in assay [5] (at 50.0 µM), 92.6% (active); in assay [6] (setting [7]), 67%; in assay [6] (setting [8]), 67%; in assay [6] (at 50.0 µM), 91.7% (active).
`C=CC[C@]1(C(C)C(OC(C)=O)c2ccc3c(c2)OCO3)C[C@@H](OC)C=CC1=O` (some centres not stated): the growth inhibition was 10% in assay [1] (setting [7]); 98% (active) in assay [1] (setting [8]); 10.5% in assay [1] (at 50.0 µM); 10% in assay [2] (setting [7]); 98% (active) in assay [2] (setting [8]); -0.85% in assay [2] (at 50.0 µM). The growth inhibition was 10% in assay [3] (setting [7]); 98% (active) in assay [3] (setting [8]); -0.2% in assay [3] (at 50.0 µM); -3% in assay [4] (setting [7]); 98% (active) in assay [4] (setting [8]); -12.7% in assay [4] (at 50.0 µM). In addition, the growth inhibition in assay [5] (setting [7]) was 4%; in assay [5] (setting [8]) it was 98% (active); in assay [5] (at 50.0 µM) it was 1.4%; in assay [6] (setting [7]), 9%; in assay [6] (setting [8]) it was 98% (active); in assay [6] (at 50.0 µM), 40%.
`O=C1OC(c2ccccc2)CC1Cc1ccccc1` (configuration not stated): the growth inhibition in assay [1] (setting [7]) is -10%; in assay [1] (setting [8]), -15%; in assay [1] (at 50.0 µM), 1.7%; in assay [2] (setting [7]), -32%; in assay [2] (setting [8]) it was 3%; in assay [2] (at 50.0 µM) it was -0.25%. Moreover, the growth inhibition in assay [3] (setting [7]) is -2%; in assay [3] (setting [8]), 8%; in assay [3] (at 50.0 µM) it was -12.9%; in assay [4] (setting [7]), 9%; in assay [4] (setting [8]) it was -5%; in assay [4] (at 50.0 µM) it was -6.55%. The growth inhibition in assay [5] (setting [7]) was -2%; in assay [5] (setting [8]), 6%; in assay [5] (at 50.0 µM), 29.1%; in assay [6] (setting [7]), -17%; in assay [6] (setting [8]), -21%; in assay [6] (at 50.0 µM) it was -33.8%.
On to `O=S(=O)(c1ccc(O)cc1)c1ccc(Cl)cc1`, for which the growth inhibition in assay [1] (setting [7]) is -8%; in assay [1] (setting [8]), 38%; in assay [1] (at 50.0 µM) it was 44.3%; in assay [2] (setting [7]) it was -11%; in assay [2] (setting [8]), 20%; in assay [2] (at 50.0 µM), 81.3% (active). In addition, the growth inhibition in assay [3] (setting [7]) was -5%; in assay [3] (setting [8]) it was 49%; in assay [3] (at 50.0 µM), 79.5% (active); in assay [4] (setting [7]), 4%; in assay [4] (setting [8]) it was 35%; in assay [4] (at 50.0 µM), 49.1%. The growth inhibition was 0% in assay [5] (setting [7]); 46% in assay [5] (setting [8]); 56.2% in assay [5] (at 50.0 µM); 4% in assay [6] (setting [7]); 79% (active) in assay [6] (setting [8]); 48.2% in assay [6] (at 50.0 µM).
In the case of `C=C1CC(C)(COc2ccc3c(C)c(C)c(=O)oc3c2C)OC1=O` (configuration not stated), the growth inhibition was 26% in assay [1] (setting [7]); 82% (active) in assay [1] (setting [8]); -23.4% in assay [1] (at 50.0 µM); 16% in assay [2] (setting [7]); 90% (active) in assay [2] (setting [8]); -75.4% in assay [2] (at 50.0 µM). In addition, the growth inhibition in assay [3] (setting [7]) was 24%; in assay [3] (setting [8]), 73% (active); in assay [3] (at 50.0 µM), -10.7%; in assay [4] (setting [7]), 30%; in assay [4] (setting [8]), 64%; in assay [4] (at 50.0 µM), -23.1%. The growth inhibition in assay [5] (setting [7]) was 26%; in assay [5] (setting [8]), 86% (active); in assay [5] (at 50.0 µM), -10.8%; in assay [6] (setting [7]), 29%; in assay [6] (setting [8]), 94% (active); in assay [6] (at 50.0 µM), -24.7%.
As for `Cc1ccc([PH+](CC[PH+](c2ccccc2)c2ccccc2)c2ccc(C)cc2)cc1.Cc1ccc([PH+](CC[PH+](c2ccccc2)c2ccccc2)c2ccc(C)cc2)cc1.[Pt]`, the growth inhibition in assay [1] (setting [7]) is 40%; in assay [1] (setting [8]), 88% (active); in assay [1] (at 50.0 µM) it was 88.8% (active); in assay [2] (setting [7]) it was 26%; in assay [2] (setting [8]), 91% (active); in assay [2] (at 50.0 µM), 90.7% (active). Further, the growth inhibition in assay [3] (setting [7]) was 33%; in assay [3] (setting [8]) it was 95% (active); in assay [3] (at 50.0 µM) it was 91.3% (active); in assay [4] (setting [7]) it was 34%; in assay [4] (setting [8]), 93% (active); in assay [4] (at 50.0 µM), 89.8% (active). The growth inhibition in assay [5] (setting [7]) was 29%; in assay [5] (setting [8]) it was 94% (active); in assay [5] (at 50.0 µM), 90.7% (active); in assay [6] (setting [7]), 39%; in assay [6] (setting [8]), 93% (active); in assay [6] (at 50.0 µM), 88.5% (active).
Consider `C[N+](C)([O-])CCOc1cc2c(c3ccccc13)-c1ccccc1C2=O`, for which the growth inhibition was 1% in assay [1] (setting [7]); 63% in assay [1] (setting [8]); 83.8% (active) in assay [1] (at 50.0 µM); -1% in assay [2] (setting [7]); 7% in assay [2] (setting [8]); -4.3% in assay [2] (at 50.0 µM). For the same compound, the growth inhibition in assay [3] (setting [7]) is -4%; in assay [3] (setting [8]) it was 19%; in assay [3] (at 50.0 µM) it was -8.2%; in assay [4] (setting [7]), -5%; in assay [4] (setting [8]), 5%; in assay [4] (at 50.0 µM) it was 13%. Besides, the growth inhibition was -5% in assay [5] (setting [7]); 4% in assay [5] (setting [8]); 0.15% in assay [5] (at 50.0 µM); 1% in assay [6] (setting [7]); 13% in assay [6] (setting [8]); 16.9% in assay [6] (at 50.0 µM).
On to `CCC[CH2][Ge]([CH2]CCC)([CH2]CCC)[O]C(C)=O`, for which the growth inhibition in assay [1] (setting [7]) was 2%; in assay [1] (setting [8]) it was 9%; in assay [1] (at 50.0 µM), 54.1%; in assay [2] (setting [7]), 0%; in assay [2] (setting [8]), 19%; in assay [2] (at 50.0 µM), 27.3%. Moreover, the growth inhibition is 4% in assay [3] (setting [7]); 21% in assay [3] (setting [8]); 61.8% in assay [3] (at 50.0 µM); 1% in assay [4] (setting [7]); -1% in assay [4] (setting [8]); 70.8% (active) in assay [4] (at 50.0 µM). Further, the growth inhibition in assay [5] (setting [7]) is -2%; in assay [5] (setting [8]), 6%; in assay [5] (at 50.0 µM), 19.2%; in assay [6] (setting [7]) it was 2%; in assay [6] (setting [8]) it was 11%; in assay [6] (at 50.0 µM), 52.8%.
For `Clc1ccc(-c2noc(CN3CCCCC3)n2)cc1`, the growth inhibition was 10% in assay [1] (setting [7]); 38% in assay [1] (setting [8]); 66% in assay [1] (at 50.0 µM); 0% in assay [2] (setting [7]); 24% in assay [2] (setting [8]); 15.2% in assay [2] (at 50.0 µM). In addition, the growth inhibition in assay [3] (setting [7]) is 2%; in assay [3] (setting [8]), 62%; in assay [3] (at 50.0 µM), 49.6%; in assay [4] (setting [7]), -7%; in assay [4] (setting [8]) it was 21%; in assay [4] (at 50.0 µM), 73.3% (active). For the same compound, the growth inhibition is -1% in assay [5] (setting [7]); 25% in assay [5] (setting [8]); 71.9% (active) in assay [5] (at 50.0 µM); -4% in assay [6] (setting [7]); 24% in assay [6] (setting [8]); 67.3% in assay [6] (at 50.0 µM).

The values above are taken from PubChem BioAssay (NCI).
